Results as given in PubChem BioAssay (Tox21).
Inconclusive results are not listed. The source made the active and inactive calls. Unless noted, calls follow the shape of the dose curve; as a rule, active = well fitted curve in the direction sought with a large enough effect in the repeat runs; inconclusive = weak or mixed curves; inactive = no such curve, though single readings can be large; an effect the other way counts as inactive or inconclusive.

Key:
[1] = qHTS assay for small molecule agonists of the p53 signaling pathway (AID 651631; calls by dose curve; also: nearly all actives have a fitted effect of over 15% in size)
Procedure, shortened: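 HCT-116 cells carrying a beta-lactamase reporter under p53 response elements were dosed with compound for 16 h at 37 °C. LiveBLAzer B/G FRET substrate was then added for 2 h at room temperature, and fluorescence intensity was read to detect pathway agonism.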

[2] = qHTS assay for small molecules that induce genotoxicity in human embryonic kidney cells expressing luciferase-tagged ATAD5 (AID 651632); also: nearly all actives have a fitted effect of over 15% in size
Procedure, shortened: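 Reporter cells (HEK293T) express luciferase-tagged ATAD5, a protein that accumulates after DNA damage. Treat 16 hr at 37C/5% CO2, add Amplite, wait 30 min at RT, and read luminescence.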

[3] = qHTS assay for small molecule agonists of the p53 signaling pathway - cell viability (AID 651633; calls by dose curve;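 also: p53RE-bla HCT reporter cells with a stable beta-lactamase p53 reporter; nearly all actives have a fitted effect of over 30% in size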)
Procedure, shortened: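 p53RE-bla cells were treated with compound for 16 hours at 37 C. Cytotoxicity was then measured as CellTiter-Glo luminescence after 30 min at room temperature.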

[4] = qHTS assay for small molecules that induce genotoxicity in human embryonic kidney cells expressing luciferase-tagged ATAD5 - cell viability (AID 651634; calls by dose curve; also: nearly all actives have a fitted effect of over 25% in size)
Procedure, shortened: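 Seeding of 2,000 HEK293T ATAD5-luciferase cells per well preceded pin-tool compound transfer. Plates sat 15.5 hr at 37C under 5% CO2, then fluorescence was read after 30 min with CellTiter-Fluor.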

[5] = qHTS assay for small molecule disruptors of the mitochondrial membrane potential - cell viability (AID 720634; calls by dose curve;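 also: human HepG2 liver cancer cells; nearly all actives have a fitted effect of over 20% in size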)
Procedure, shortened: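 Measuring cytotoxicity alongside mitochondrial potential, the screen quantified ATP by luminescence in HepG2 cells after 1 hr compound incubation and a 30 min room-temperature CellTiter-Glo step.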

[6] = qHTS assay to test for compound auto fluorescence at 590 nm (red) in HepG2 cells (AID 720674)
Procedure, shortened: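 Fluorescence at 590 nm emission following 540 nm excitation was recorded from HepG2 wells one hour after compound transfer, with DMSO-only wells as vehicle and Rose Bengal sodium equivalency as the scale.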

[7] = qHTS assay to test for compound auto fluorescence at 535 nm (green) in HepG2 cells (AID 720675)
[8] = qHTS assay to test for compound auto fluorescence at 460 nm (blue) in HEK293 cells (AID 720678)
Procedure, shortened: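 HEK293, 2,000 cells/well, 10% dialyzed FBS; attach 4-5 hr 37C; pin compound or DMSO; o/n 37C/5% CO2; fluorescence 405/460 nm; triamterene-equivalent units.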

[9] = qHTS assay to test for compound auto fluorescence at 535 nm (green) in HEK293 cells (AID 720680)
[10] = qHTS assay to test for compound auto fluorescence at 460 nm (blue) in HEK293 cell free culture (AID 720681)
Procedure, shortened: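 Compounds were added to cell-free DMEM with 10% FBS and fluorescence read directly. The blue channel used 405 nm excitation and 460 nm emission, with triamterene as the reference fluorophore.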

[11] = qHTS assay to test for compound auto fluorescence at 535 nm (green) in HEK293 cell free culture (AID 720682)
Procedure, shortened: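 Green-label autofluorescence (485 nm excitation, 535 nm emission) measured on compound added to cell-free culture medium (DMEM, 10% FBS). Output is expressed relative to fluorescein.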

[12] = qHTS assay to test for compound auto fluorescence at 590 nm (red) in HEK293 cell free culture (AID 720683)
Procedure, shortened: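 Cell-free wells of DMEM with 10% FBS received compound, and intrinsic fluorescence was read at excitation/emission 540/590 nm. Values expressed as equivalence to Rose Bengal sodium.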

[13] = qHTS assay to test for compound auto fluorescence at 590 nm (red) in HepG2 cell free culture (AID 720684)
Procedure, shortened: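 Compounds are added to culture medium (MEM, 10% FBS) lacking cells, then fluorescence is read at excitation 540 nm, emission 590 nm, with Rose Bengal sodium as the equivalency standard.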

[14] = qHTS assay to test for compound auto fluorescence at 460 nm (blue) in HepG2 cell free culture (AID 720685)
Procedure, shortened: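 Compound (23 nL) or DMSO pinned into cell-free MEM with 10% FBS; blue fluorescence read at 405/460 nm excitation/emission, expressed as auto-fluorescence equivalency to triamterene.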

[15] = qHTS assay to test for compound auto fluorescence at 535 nm (green) in HepG2 cell free culture (AID 720686)
[16] = qHTS assay to test for compound auto fluorescence at 590 nm (red) in HEK293 cells (AID 720679)
Procedure, shortened: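 Intensity at 540nm excitation and 590nm emission is reported as Rose Bengal sodium-equivalent autofluorescence. Measurements followed overnight exposure (37C, 5% CO2) of HEK293 cells, 2,000 per well, to 23 nL compound.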

[17] = qHTS assay to test for compound auto fluorescence at 460 nm (blue) in HepG2 cells (AID 720687)
Procedure, shortened: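 HepG2 cells in MEM with 10% FBS, attached overnight at 37 C, were exposed to compound or DMSO for 1 hr at 37 C, 5% CO2. Blue fluorescence was read at 405/460 nm, with triamterene as reference fluorophore.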

[18] = biological target: Glucocorticoid receptor (Homo sapiens) (UniProt P04150); assay: qHTS assay to identify small molecule agonists of the glucocorticoid receptor (GR) signaling pathway (AID 720691; active = well fitted activation curve with a large enough effect in the signal ratio in the repeat runs, not every such curve was filed as active; the % refers to the signal ratio); conditions: GR-bla HeLa, beta-lactamase reporter ratio, 18 h; activation: at 62.4 µM (top of the series)
Procedure, shortened: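 Reporter read-out: fluorescence intensity following 2 h room-temperature LiveBLAzer B/G FRET substrate loading. Prior step: GR-bla HeLa cells held 4 h, then treated 18 h at 37 C.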

[19] = biological target: Glucocorticoid receptor (Homo sapiens) (UniProt P04150); assay: qHTS assay to identify small molecule antagonists of the glucocorticoid receptor (GR) signaling pathway (AID 720692; active = well fitted inhibition curve with a large enough effect in the signal ratio in the repeat runs, not every such curve was filed as active; the % refers to the signal ratio)
Procedure, shortened: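 Dexamethasone (5 nM final) stimulated a stably integrated GRE-beta-lactamase reporter in HeLa cells during 18 h co-incubation with compounds; signal was quantified as fluorescence intensity of B/G FRET substrate after 2 h.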

[20] = qHTS assay for small molecule disruptors of the mitochondrial membrane potential (AID 720635)
Procedure, shortened: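 HepG2 cells exposed to compound 1 hr at 37C, then Mito-MPS dye 30 min. Ratio read of aggregate (540/590 nm) versus monomer (490/535 nm) fluorescence.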

Measured: Potency

Chain of Glucocorticoid receptor (Homo sapiens) (P04150 whole entry, looked up): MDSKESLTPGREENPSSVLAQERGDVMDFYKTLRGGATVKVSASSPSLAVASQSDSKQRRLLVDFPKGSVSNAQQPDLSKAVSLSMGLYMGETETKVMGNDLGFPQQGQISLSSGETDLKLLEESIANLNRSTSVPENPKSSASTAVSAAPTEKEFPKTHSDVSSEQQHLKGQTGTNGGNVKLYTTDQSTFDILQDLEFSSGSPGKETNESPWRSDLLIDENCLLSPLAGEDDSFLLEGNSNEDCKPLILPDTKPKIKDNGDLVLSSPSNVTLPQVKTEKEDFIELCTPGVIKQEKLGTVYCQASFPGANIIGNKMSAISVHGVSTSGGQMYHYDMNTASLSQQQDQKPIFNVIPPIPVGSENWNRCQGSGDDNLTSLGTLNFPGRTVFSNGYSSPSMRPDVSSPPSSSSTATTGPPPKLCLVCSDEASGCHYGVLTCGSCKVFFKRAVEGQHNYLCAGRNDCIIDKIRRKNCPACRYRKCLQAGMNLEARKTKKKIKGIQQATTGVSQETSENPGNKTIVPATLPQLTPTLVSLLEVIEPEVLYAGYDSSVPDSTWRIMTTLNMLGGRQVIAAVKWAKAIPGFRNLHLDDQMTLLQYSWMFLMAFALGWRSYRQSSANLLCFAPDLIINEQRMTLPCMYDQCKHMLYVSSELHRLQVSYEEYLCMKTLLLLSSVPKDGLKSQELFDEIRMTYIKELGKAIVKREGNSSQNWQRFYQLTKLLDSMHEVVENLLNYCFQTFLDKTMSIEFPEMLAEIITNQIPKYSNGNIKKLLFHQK

COc1ccc(Cl)cc1C(=O)NCCc1ccc(S(=O)(=O)NC(=O)NC2CCCCC2)cc1
not listed: [16] | [17] | [18] | [19] | [20]
inactive: all other assays above

CC(O)COCC(C)O (centres undefined)
not listed: [15] | [20]
inactive: all other assays above

CN(C)CCCN
inactive: all assays above

CC1=C(C)S(=O)(=O)CCS1(=O)=O
not listed: [14] | [15] | [20]
inactive: all other assays above

N[C@@H](Cc1cc(I)c(Oc2cc(I)c(O)c(I)c2)c(I)c1)C(=O)O
not listed: [14] | [19] | [20]
inactive: all other assays above

CCCCCCCCCCCCS
not listed: [18] | [19]
inactive: all other assays above

Cc1ccc(S(N)(=O)=O)cc1
not listed: [16]
inactive: all other assays above

CCCCCCOCCO
not listed: [2] | [14] | [16] | [17] | [20]
inactive: all other assays above
